Compound activity deposited in PubChem by several laboratories.
Sampled rows, rich in hits. Any-hit rate of the full collection: about 1%.
MazEF act: activators of E. coli MazEF toxin-antitoxin RNase, primary screen, biochemical, fluorescence, uHTS. Endoribonuclease toxin MazF (Escherichia coli (strain K12)), P0AE70. FAM/BHQ RNA-DNA oligo cleavage fluorescence, 5 h. activation, % at 20 µM. actives 0.32% (n = 350,000). AID 504720, 2011; in the data active = activation above about 50%
Target sequence (P0AE70 whole entry, looked up): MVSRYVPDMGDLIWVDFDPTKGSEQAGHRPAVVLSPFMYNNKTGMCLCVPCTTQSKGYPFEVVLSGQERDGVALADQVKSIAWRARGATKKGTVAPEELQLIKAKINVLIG
Mtb BioA inh: M. tuberculosis BioA enzyme inhibitors, primary screen, biochemical, plate reader, single point, HTS; purified M. tuberculosis BioA enzyme; inhibition, % at 9.99 µM; actives 0.096% (n = 360,000); AID 602481, 2012; in the data active = inhibition above about 40%; inconclusive = no clear call, values can overlap the other calls
DUSP3 inh: VHR1 phosphatase inhibitors, primary screen, biochemical, absorbance, uHTS. recombinant VHR phosphatase, pNPP absorbance. inhibition, % at 13.3 µM. actives 0.52% (n = 290,000). AID 1654, 2009; in the data active = inhibition above about 50%
Target sequence (P51452 whole entry, looked up): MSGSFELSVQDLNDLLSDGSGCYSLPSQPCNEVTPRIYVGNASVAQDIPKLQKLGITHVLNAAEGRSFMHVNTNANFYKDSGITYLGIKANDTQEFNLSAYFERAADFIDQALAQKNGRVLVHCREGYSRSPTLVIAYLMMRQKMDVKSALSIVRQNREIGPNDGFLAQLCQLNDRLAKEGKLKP
FadD28 binding: inhibitors of FadD28 bisubstrate probe binding, primary screen, biochemical, fluorescence polarization, single point; Mycobacterium tuberculosis FadD28 fatty-acid-AMP ligase; inhibition, % at 12.5 µM; actives 0.22% (n = 360,000); in the data active = inhibition above about 8.5%, passing the limit was not always enough; inconclusive = no clear call, values can overlap the other calls
Yp Topo-I inh: Yersinia pestis topoisomerase I inhibitors, primary screen, biochemical, cleavage product accumulation, plate reader, single point | activity, % at 10 µM | actives 0.064% (n = 360,000) | Y. pestis Topo-I cleavage product accumulation | AID 504884, 2011; in the data active = activity above about 50%, passing the limit was not always enough; inconclusive = no clear call, values can overlap the other calls
TcdB GH inh: TcdB glycohydrolase inhibitors, primary screen, biochemical, single point, plate reader | TcdB glycohydrolase enzymatic assay | inhibition, % at 9.99 µM | actives 0.24% (n = 350,000) | AID 652162, 2013; in the data active = inhibition above about 10%
The depositor's hits bear a star; ? = inconclusive; · = no result shown.

SMILES | MazEF act | Mtb BioA inh | DUSP3 inh | FadD28 binding | Yp Topo-I inh | TcdB GH inh
C/C(=N\Nc1ccc([N+](=O)[O-])cc1)c1ccc(O)cc1 | 4.8 | · | 18.5 | 0.1 | -21.8 | 6.7
CC1(C(=O)Nc2nnc(C(C)(C)C)s2)Cc2ccccc2C(=O)O1 (stereo not given) | 6.3 | 0.2 | 52.7* | -3.2 | -5.7 | ·
CCN1CCN(C(c2ccc(OC)cc2)c2nnnn2Cc2ccc3c(c2)OCO3)CC1 (stereo not given) | 7.8 | · | 6.9 | 0.1 | -1.6 | -0.5
Cc1cc(NC(=O)CSc2nc(-c3ccccc3Cl)nc3c2c(=O)n(C)c(=O)n3C)no1 | 112.0* | · | 25.6 | -0.7 | 9.4 | 0.7
COc1ccc2c3c([nH]c2c1)[C@H](CO)N(Cc1ccccc1)CC31CCN(CC2CC2)CC1 | · | · | · | · | · | -2.9
CC1CCCC(C)N1CCCNC(=O)c1ccc2c(c1)NC(=O)c1ccccc1S2 (stereo not given) | 3.9 | -0.1 | 57.7* | -5.9 | -10.2 | 1.8
CCCCc1cc(=O)oc2c(C)c(OCC(=O)N3CCCC3)ccc12 | 18.5 | 5.3 | 18.5 | -0.7 | -0.8 | 1.0
CCOc1ccc(/C=N/NC(=O)CN2CCCCC2)cc1OCC | 8.7 | 1.2 | 53.9* | -1.7 | -11.6 | 1.9
COC(=O)c1c(C)cc(O)c(C=O)c1O | 3.9 | -1.8 | · | 0.1 | 1.8 | ·
CS(=O)(=O)N1CC2(C1)[C@H](c1ccccc1)[C@H](CO)N2CC1CC1 | · | · | · | · | · | 0.0
CC1(C)CC(=O)C2=C(C1)OC(N)=C(C#N)C21CCN(Cc2ccccc2)CC1 | 50.3* | -1.7 | 21.3 | 0.1 | -6.6 | ·
O=C(O)COc1ccc(Br)cc1C(c1c(C(=O)O)[nH]c2ccccc12)c1c(C(=O)O)[nH]c2ccccc12 | -14.5 | 1.6 | 1.7 | 28.0* | -5.8 | ·
Cc1c(C(=O)c2ccc(F)cc2)c2ccccn2c1CCc1ccccn1 | -63.4 | · | -24.9 | -2.8 | -7.4 | -2.3
CC(C(=O)NCc1cccnc1)c1ccc([N+](=O)[O-])cc1 (stereo not given) | -3.0 | 1.5 | 52.0* | 0.2 | -9.8 | 1.2
Cc1ccc(C(=O)Nc2nnc(CC(=O)N/N=C/c3ccc(O)c(O)c3)s2)cc1 | -6.4 | 0.9 | 54.2* | -5.3 | 12.6 | 0.6
COc1ccc(C2(c3ccc(OC)cc3)NC(=O)N(CC(=O)Nc3cc(C)ccc3OC)C2=O)cc1 | -1.0 | -3.1 | 56.9* | 0.4 | 4.5 | 0.9
CCOC(=O)c1cc(C)nc(SC)c1C#N | 6.2 | · | -13.9 | -2.8 | 3.2 | -0.6
Oc1ccccc1-c1cnc2cccnn12 | · | 1.3 | · | -0.9 | 0.1 | 46.6*
O=C(CCN1C(=O)/C(=C\c2ccccc2Cl)SC1=S)Nc1cccnc1 | 5.4 | 10.0 | 17.5 | 2.1 | 10.7 | -0.4
O=C(O)c1ccc(N=Nc2c(O)[nH]c3ccc(Br)cc23)cc1 | 5.2 | -2.5 | · | 1.1 | -8.5 | 0.9
Cc1cc(-c2csc(NC(=O)c3ccc(=O)[nH]c3)n2)c(C)n1Cc1ccco1 | -7.7 | · | 111.6* | -1.2 | -0.7 | -0.4
COC(=O)C[C@H]1CC[C@H]2[C@H](COc3ccc(NC(=O)c4ccc(F)cc4)cc3C(=O)N2C)O1 | · | -3.5 | · | · | · | -0.2
COCCNc1nc2ccccc2n2cnnc12 | 7.5 | -1.9 | 9.5 | 0.0 | 7.7 | 0.6
CC(C)(C)C(=O)C1=C(O)C(=O)N(c2ccccc2)C1c1ccccc1 (stereo not given) | 1.0 | -0.5 | 3.6 | -0.3 | -1.3 | 21.9*
COc1ccc2cc(C(=O)C3CCCN(Cc4cnc(N5CCOCC5)s4)C3)ccc2c1 (stereo not given) | -0.6 | 1.4 | 51.6* | -0.1 | 3.2 | 2.3
SMILES | MazEF act | Mtb BioA inh | DUSP3 inh | FadD28 binding | Yp Topo-I inh | TcdB GH inh
O=C(c1ccccc1F)N1C[C@H]2[C@@H](c3ccccc31)[C@H](CO)N2C(=O)c1ccccc1 | · | -3.9 | · | · | · | -0.9
CCOC(=O)c1c(S(=O)(=O)N(C)Cc2ccccc2)c(C)n(C)c1C | 0.6 | 0.2 | 57.7* | -0.9 | 9.1 | 0.8
CS(=O)(=O)N1CC2(C1)[C@H](c1ccccc1)[C@@H](CO)N2CC1CC1 | · | · | · | · | · | -0.4
CSc1ccc(CN(C)C(=O)c2cc(=O)c3ccccc3o2)cc1 | 2.1 | 1.3 | 26.0 | -4.7 | 27.8 | 1.3
C=CCn1c(=O)/c(=C\c2ccccn2)s/c1=C(/C#N)C(=O)NCC1CCCO1 (stereo not given) | 264.2* | · | 10.6 | -3.3 | 6.2 | 0.8
COc1ccc(CCNC(=O)c2ccc(S(=O)(=O)N(C)c3ccccc3)cc2)cc1OC | 4.8 | -0.5 | 52.0* | -5.5 | 5.5 | 4.0
COc1cc(C(NC(C)=O)NC(C)=O)ccc1OCc1ccccc1 | -3.2 | · | 30.1 | -4.6 | -4.5 | ·
COC(C(=O)Nc1ccnn1C1CCN(C(=O)c2ccc(C)cc2)CC1)c1ccccc1 (stereo not given) | 2.1 | -0.2 | 51.3* | -0.1 | -0.2 | 0.0
Cc1nc(SCC(=O)Nc2ccc3c(c2)OCCO3)c2oc3ccccc3c2n1 | 53.5* | · | 24.7 | -3.4 | 2.5 | ·
CC1CCCN(C(=S)Nc2ccc(Nc3ccccc3)cc2)C1 (stereo not given) | 5.1 | · | 21.9 | 2.5 | 2.9 | 0.8
Cc1ccc(CNC(=O)CN2C(=O)NC(C)(c3ccccc3Cl)C2=O)cc1 (stereo not given) | -1.9 | · | 52.6* | 1.2 | 11.3 | 0.6
CS(=O)(=O)C1=C(O)C(=O)N(c2ccccc2)C1c1ccccc1 (stereo not given) | 1.9 | -2.6 | -12.4 | -2.3 | -4.3 | ·
CC=Cc1ccc2n(c1=O)C[C@@H]1[C@@H](CO)[C@H](C(=O)NCc3ccccc3)[C@H]2N1C (mixture of isomers) | · | -1.5 | · | · | · | ·
N#Cc1c(-c2ccccc2F)cc(C2CC2)nc1SCC(=O)c1cccs1 | 65.4* | -4.0 | 3.4 | -0.1 | -6.4 | ·
C[C@H]1CN([C@@H](C)CO)C(=O)c2cc(NS(=O)(=O)c3ccc(Cl)cc3)ccc2O[C@H]1CN(C)CC1CCCCC1 | · | -0.8 | · | · | · | 0.3
Cc1cccc(NC(=O)C2Cc3ccccc3CN2C(=O)OCc2ccccc2)c1C (stereo not given) | -0.1 | · | -1.0 | -0.8 | 32.7 | 1.8
N#CC1=C(N)Oc2ccc3ccc(O)cc3c2C1c1ccsc1 (stereo not given) | -35.7 | · | 21.2 | 15.4* | -4.6 | -1.0
CC1(C)CC(=O)C(C(O)c2cccc([N+](=O)[O-])c2)C(C)(C)N1 (stereo not given) | 1.4 | 1.2 | 51.3* | -1.0 | -17.3 | -0.4
CO[C@H]1CN(C)C(=O)c2ccc(NC(=O)Nc3cc(F)ccc3F)cc2OC[C@@H](C)N(C(=O)c2cnccn2)C[C@@H]1C | · | 3.5 | · | · | · | 0.4
Cc1[nH]c(C)c(S(=O)(=O)N2CCCCC2)c1C(=O)N1CCCCC1 | 11.3 | -1.2 | -2.2 | -4.4 | 5.0 | -0.2
S=C(NCc1ccc2c(c1)OCO2)Nc1ccc(-c2nc3ccccc3[nH]2)cc1 | 50.3* | · | 1.3 | 1.1 | -3.5 | -0.5
